Bioassay records deposited in PubChem BioAssay by several laboratories.
An excerpt weighted towards active compounds, which were near 4.1% of everything screened.
PolyA inh: polyadenylation inhibitors in yeast reporter cells, primary screen, luminescence, S. cerevisiae; activity score, % at 12 µM; hit rate 0.02% among 300,000; AID 1875, 2009; S. cerevisiae SKY197-pL101 polyadenylation reporter, beta-gal luminescence; efflux-impaired pdr1/pdr3 knockout yeast; score 100 = 6 SD above DMSO;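 active = lowest replicate activity score at least 50, where 100 means six control SD above control mean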;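 note: yeast exposed to compound for 9 h at 30 °C; higher score means more reporter readthrough which indicates perturbed polyadenylation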
hcDAF12 agonist: H. contortus DAF-12 nuclear receptor activators, primary screen, cell-based, luminescence, HEK293, lit1-tk-luc reporter; HEK293 hcDAF-12 lit1-tk-luc reporter; 0% DMSO, 100% Δ7-dafachronic acid; activation, % at 6.8 µM; hit rate 1.4% among 370,000;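 active = activation above the mean of all tested compounds plus 3 SD, cut at about 5.5% in these data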;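 note: 100% = response to 3 µM Δ7-dafachronic acid high control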
hgDAF-12 ag: H. glycines DAF-12 receptor agonists, primary screen, cell-based, luminescence, HEK293, GAL4 fusion, UAS-luciferase; HEK293 GAL4-hgDAF12 UAS-luciferase reporter, agonist luminescence; normalized to butyrate control; Nuclear hormone receptor DAF-12 (Heterodera glycines), GAL4 fusion; activation, % at 6.8 µM; hit rate 1.8% among 370,000; AID 687014, 2013;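 active = activation above a cutoff set at the mean of all screened compounds plus 3 SD, cut at about 10% in these data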;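 note: 0% = DMSO wells and 100% = sodium butyrate wells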
DAX1 inh-1: DAX1 (NR0B1) inhibitors on StAR promoter, primary screen, cell-based, luminescence, SF-1 (NR5A1), full-length DAX-1; HEK293T StAR-luciferase reporter, SF-1/DAX-1 repression relief; inhibition, % at 6.8 µM; hit rate 1.1% among 370,000;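 active = inhibition above the mean over all tested compounds plus 3 SD, cut at about 3.6% in these data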;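 note: 0% = DAX-1 cells with DMSO and 100% = cells lacking DAX-1 with DMSO; higher inhibition means more luminescence from relief of DAX-1 repression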
DAX1 inh-2: DAX1 (NR0B1) inhibitors, primary screen, cell-based, HEK293, Gal4-DAX1, luciferase luminescence. HEK293 Gal4-DAX1 luciferase reporter. Nuclear receptor subfamily 0 group B member 1 (Homo sapiens), P51843. hit rate 0.99% among 340,000. AID 504766, 2011. inhibition, % at 6.75 µM;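 active = inhibition above the mean over all tested compounds plus 3 SD, cut at about 4.2% in these data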;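 note: 0% = DAX1-transfected cells with DMSO and 100% = empty-vector control cells with DMSO; inhibition shows as a rise in luminescence from relieved DAX1 repression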
Target sequence (P51843 207-470 limits assumed): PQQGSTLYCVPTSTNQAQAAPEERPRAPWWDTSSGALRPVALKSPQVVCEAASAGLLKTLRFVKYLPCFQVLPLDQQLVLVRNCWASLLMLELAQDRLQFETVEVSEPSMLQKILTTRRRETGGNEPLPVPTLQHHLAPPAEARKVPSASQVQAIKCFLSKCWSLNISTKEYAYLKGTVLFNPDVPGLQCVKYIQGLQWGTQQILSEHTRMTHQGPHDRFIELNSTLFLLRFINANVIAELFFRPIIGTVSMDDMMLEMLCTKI
ssDAF12 agonist: S. stercoralis DAF-12 nuclear receptor activators, primary screen, cell-based, luminescence, HEK293, GRIP1 co-expression, lit1-tk-luc | activation, % at 6.8 µM | HEK293 ssDAF-12/GRIP1 lit1-tk-luc reporter; % of 3 µM dafachronic acid response | hit rate 1% among 370,000 | Nuclear hormone receptor DAF-12 (Strongyloides stercoralis) | AID 652126, 2013;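 active = activation above the mean over all tested compounds plus 3 SD, cut at about 0.9% in these data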;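 note: 0% = DMSO-only wells and 100% = 3 µM delta7-dafachronic acid wells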
The depositor's hits bear a star; . = no result given.

SMILES	PolyA inh	hcDAF12 agonist	hgDAF-12 ag	DAX1 inh-1	DAX1 inh-2	ssDAF12 agonist
O=C(CN1C(=O)C2CCCCC2C1=O)Nc1ccccc1N1CCCC1 (stereo not given)	-6	1	2	4.1*	2	-1
COc1ccc(C(=O)NCC(=O)OCC(=O)Nc2sccc2C#N)cc1OC	14	4	5	1	6.4*	1.1*
CC(=O)Nc1ccc(C(=O)COC(=O)c2c(C)noc2C)c(F)c1	.	-1	1	1	-1	-2
CCN1CCN(c2ccc(S(=O)(=O)N3CCOCC3)cc2NC(=O)c2ccc(C)cc2C)CC1	.	0	0	3.9*	1	-1
CC(C)c1ccc(/C=C/C(=O)N2CCOCC2)cc1	26	0	6	3	6.2*	0.9*
CCCCN(CC)CCNC(=O)c1cc2c(-c3ccccc3F)nn(C)c2s1	17	2	-1	1	1	-1
Cc1ccc2nc(-c3ccc(C#N)cc3)c(Cc3ccccn3)n2c1	.	1	6	3	.	0
COC(=O)c1ccccc1NC(=O)CS(=O)(=O)Cc1nc(-c2ccc(C)cc2)oc1C	4	3	-2	1	-1	1.1*
CCCCCCCCN1C(=O)[C@@H](CC(=O)N2CCCC2)C[C@@]2(C(=O)OC)C1=C[C@H](C(C)(C)C)O[C@@H]2C	.	1	-1	-1	.	-1
CCOc1ccc(N(CC(=O)NCc2ccccc2)C(=O)Cn2nnc(-c3ccc(C)o3)n2)cc1	-8	-2	2	0	1	-1
COCCCNCCCCOc1ccc(OCc2ccccc2)cc1	0	3	6	1	0	-1
COC(=O)c1ccc(/C=N/NC(=O)C(=O)NCc2ccccc2)cc1	21	0	-1	1	0	-1
c1ccc2sc(-c3csc4c3CCNC4)nc2c1	.	2	7	.	.	-2
C[C@H]1Cn2nncc2Cn2c3ccccc3c(=O)n21	.	-2	-2	-1	.	0
O=C(C(=O)N1CCC(CNS(=O)(=O)c2cccc(C(F)(F)F)c2)CC1)c1cc2ccccc2o1	.	-1	0	0	.	-1
O=C(CC1SC(=Nc2ccccc2)N(CCc2ccccn2)C1=O)Nc1ccc(F)cc1 (stereo not given)	6	6.2*	2	-1	-2	-1
C[C@@H]1CN([C@@H](C)CO)C(=O)CCCn2nncc2CO[C@@H]1CN(C)C(=O)Nc1ccnc(N2CCOCC2)c1	.	0	0	1	6.2*	-1
CC(Sc1ccccn1)C(=O)Nc1ccccc1 (stereo not given)	13	3	13*	2	2	0
CN(Cc1ccccc1)c1nnc(N)s1	10	-2	-2	1	1	-1
CC1(C)CC(C(=O)NCCC(c2ccccc2)c2ccco2)CCO1 (stereo not given)	-26	-2	1	1	1	-1
O=C(COC(=O)CCCC1=NS(=O)(=O)c2ccccc2N1)Nc1ccc(Br)cc1	-3	-2	-2	4.1*	-1	-1
CCOC(=O)C1=NNC(C(=O)O)C1c1ccccc1 (stereo not given)	.	6.0*	10*	-1	0	0
CC(C)[C@H](NC(=O)N1c2ccccc2NC(=O)[C@@H]1C(C)C)C(=O)N[C@@H](C(=O)O)c1ccccc1	-5	0	4	0	4.5*	-2
O=C(Nc1ccc2nn(-c3ccccc3)nc2c1)c1cccnc1	.	-1	3	1	0	-1
Cc1ccnc2nc(C(=O)Nc3nc4ccccc4s3)nn12	5	6.3*	13*	4.3*	2	1.0*
SMILES	PolyA inh	hcDAF12 agonist	hgDAF-12 ag	DAX1 inh-1	DAX1 inh-2	ssDAF12 agonist
COc1ccc(-c2nc3ccc(C)cn3c2Cc2ccccc2C(F)(F)F)cc1OC	.	-2	1	1	.	-1
O=C(N/N=C/c1ccco1)c1cccc(N2CCCC2=O)c1	4	5	11*	2	-1	0
O=C(O)c1ccc(NS(=O)(=O)c2ccc(Cl)c(C(=O)Nc3ccccc3)c2)cc1	-11	-2	-1	0	-1	-1
COc1ccc(-c2nc(NC(=O)Cn3c(=O)oc4ccccc43)sc2C)cc1	6	3	2	0	4.7*	0
C=CCn1c(=O)c(C(=O)Nc2ccccc2O)c(O)c2ccccc21	-4	3	1	0	1	1.0*
O=C(N1CCC(Cc2ccccc2)CC1)n1ncc(C(O)(c2ccccc2)c2ccccc2)n1	.	-4	-10	.	.	-2
CC(C)c1cc(CNC(=O)CC2C(=O)NCCN2CC2CCCCC2)on1 (stereo not given)	-16	0	-2	0	2	-1
O=C(O)C1CCCCC1C(=O)NCc1cn2ccccc2n1 (stereo not given)	-6	-1	1	0	0	-1
CSc1ccccc1C(=O)Nc1ccc2c(c1)OCCO2	-4	0	3	1	0	-1
CC(=O)c1cccc(NC(=O)C2CCN(C(=O)c3ccc([N+](=O)[O-])cc3)CC2)c1	8	4	4	0	1	2.3*
O=C(Nc1ccc(Cl)cc1)Nc1ccccn1	0	4	12*	1	4	0
CN1CCc2c1nc1ccccc1c2N (tested in a mixture with another compound)	0	3	1	0	1	0
O=C(NCc1ccccc1)[C@H]1CCCN1C(=O)[C@H]1CCCN1C(=O)c1ccc(F)c(F)c1	.	-2	1	0	.	0
O=C(C(=O)N1CCC(CNC(=O)c2sc3ccccc3c2Cl)CC1)c1cccs1	.	-4	-4	-2	.	-2
O=C(O)CCc1ccc(S(=O)(=O)Nc2ccccc2C(=O)NCCc2ccccc2)cc1	-5	5	10	1	1	1.0*
COc1ccccc1N(C)S(=O)(=O)c1ccc(C(=O)NCc2ccccc2CN2CCCC2)cc1	.	-2	-4	4.2*	0	-2
CCOc1ccc(C(=O)N/N=C/c2ccccc2[N+](=O)[O-])cc1	7	3	10*	3	0	-1
O=c1[nH]c2cccnc2c2ccsc12	0	0	-2	0	5.9*	0
C=CCn1c(SCC(=O)Nc2ccc(F)cc2F)nc2c([nH]c3ccccc32)c1=O	21	3	1	-1	0	1.9*
COC(=O)c1cc2c(c3c4cc(F)ccc4n(S(=O)(=O)c4ccccc4)c13)C(=O)N(Cc1ccco1)C2	.	1	-2	-2	.	-1
Cn1nccc1C(=O)N1CCCC(N2CCN(Cc3ccc4c(c3)OCO4)CC2)C1 (stereo not given)	14	0	-1	-1	1	-1
